# Results: PubChem BioAssay AID434998 (Southern Research Specialized Biocontainment Screening …, 2010)
# Activity calls are given as the source filed them. How the calls were made is not given here.
# Assay: S. Typhi GFP reporter counter-screen inhibition, SAR follow-up, counter-screen for PhoP regulon inhibitor project, purified and synthesized compounds, round 3 (AID 434998)
# Settings: S. typhi GFP reporter fluorescence, high Mg2+ counter-screen, 4 h; series mostly up to 150 µM
row,SMILES,outcome
1,Cc1ccc(NC(=O)N2CCCN(Cc3ccccc3F)C2)cc1,inactive
2,O=C(Nc1ccc(I)cc1)N1CCCN(Cc2ccccc2F)C1,inactive
3,O=C(Nc1cccc(C(F)(F)F)c1)N1CCCN(Cc2ccccc2F)C1,inactive
4,O=C(Nc1ccc(Cl)cc1)N1CCCN(Cc2ccccc2Br)C1,inactive
5,O=C1C2=C(Nc3ccccc3SC2c2cccc(I)c2)c2ccccc21 (centres undefined),inactive
6,N#Cc1ccc(NC(=S)NCc2ccc(Cl)cc2)cc1,inactive
7,O=C(Nc1cccc(F)c1)N1CCCN(Cc2ccccc2F)C1,inactive
8,Cc1cccc(NC(=O)N2CCCN(Cc3ccccc3F)C2)c1,inactive
9,Cc1ccccc1CNC(=S)Nc1ccncc1,inactive
10,COc1ccccc1CNC(=S)Nc1ccncc1,inactive
11,O=C(Nc1cccc(I)c1)N1CCCN(Cc2ccccc2F)C1,inactive
12,N#Cc1ccccc1NC(=S)NCc1ccc(Cl)cc1,inactive
13,S=C(NCCc1ccc(Cl)cc1)Nc1ccncc1,inactive
14,O=C(Nc1ccc(Cl)cc1)N1CCCN(Cc2ccc(Br)cc2)C1,inactive
